{"source": "PubChem BioAssay AID1053125", "about": "(Broad Institute, 2014)", "note": "Measured potencies and affinities stand elsewhere. Calls of active or inactive are those of the source.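 Rule for the calls: active = viability loss whose fitted half-maximal concentration is at most twice the top valid tested dose; inconclusive = flat curve with 30 to 70% loss, or poor fit; inactive = the rest.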"}
{"assay": "HepG2 cell cytotoxicity, dose response, cytotoxicity control, ATP luminescence, cherry-pick, set 6 (AID 1053125);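 note: negative values mean loss of viability signal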", "conditions": "HepG2 viability, ATP luminescence (CellTiter-Glo), 72 h; series mostly up to 26 µM"}
{"smiles": "O=c1oc2c(CN3CCN(CCO)CC3)c(O)ccc2cc1-c1ccccn1", "outcome": "inactive"}
{"smiles": "COc1cccc(N2CCN(C(=O)C3CCCN(S(=O)(=O)c4cnc[nH]4)C3)CC2)c1", "note": "(centres undefined)", "outcome": "inactive"}
{"smiles": "Fc1ccc(-c2nc3ccccn3c2NCc2ccc3c(c2)OCO3)cc1", "outcome": "inactive"}
{"smiles": "Cc1oc(/N=C/c2ccc(O)cc2O)c(C#N)c1C", "outcome": "inactive"}
{"smiles": "O=C(O)c1ccc(N2N=C(c3ccccc3)CC2c2ccccc2)cc1", "note": "(centres undefined)", "outcome": "inactive"}
{"smiles": "CNNC(=S)NC1CC2CC1C1C=CCC21", "note": "(centres undefined)", "outcome": "inactive"}
{"smiles": "COc1ccccc1C1C2=C(CC(C)(C)CC2=O)N(CC(=O)O)C2=C1C(=O)CC(C)(C)C2", "outcome": "inactive"}
{"smiles": "CCc1ccccc1S(=O)(=O)Cc1ccc(C(=O)N2CCN(c3ccccc3OC)CC2)o1", "outcome": "inactive"}
{"smiles": "CCOc1ccc2nc(NCCCNS(=O)(=O)c3ccc(C)cc3)c(C#N)cc2c1", "outcome": "inactive"}
{"smiles": "O=C(O)[C@@H]1CCCN1S(=O)(=O)c1cccc(S(=O)(=O)N2CCC[C@H]2C(=O)O)c1", "outcome": "inactive"}
{"smiles": "Cc1cccn2c(=O)c3cc(C(=O)NCCN4CCOCC4)c(=N)n(CCc4ccccc4)c3nc12", "outcome": "inactive"}
{"smiles": "Cc1nc2ccc(S(=O)(=O)Nc3ccc(-c4nc5cccnc5s4)cc3)cc2s1", "outcome": "inactive"}
{"smiles": "CN(C)/C=C/C(=O)c1c(F)cccc1F", "outcome": "inactive"}
{"smiles": "Cc1cccn2c(=O)c3cc(C(=O)NCc4ccc(F)cc4)c(=N)n(CCCN4CCOCC4)c3nc12", "outcome": "inactive"}
{"smiles": "O=c1[nH]c2ccccc2nc1/C=C/c1ccccc1", "outcome": "inactive"}
{"smiles": "Cc1nc(CCNC(=O)Cc2ccc(Cl)cc2)cs1", "outcome": "inactive"}
{"smiles": "CC(C)CCN1C(=O)c2cccc3c(N)ccc(c23)C1=O", "outcome": "inactive"}
{"smiles": "O=C(CCc1c[nH]c2ccccc12)OCC(=O)c1ccccc1", "outcome": "inactive"}
{"smiles": "O=C(Cc1csc(-c2ccccc2)n1)NCc1ccccc1F", "outcome": "inactive"}
{"smiles": "Cc1cc2cc(CNC(=O)c3ccco3)ccc2n1C", "outcome": "inactive"}
{"smiles": "CCC(C)NC(=S)N1CCN(Cc2ccc3c(c2)OCO3)CC1", "note": "(centres undefined)", "outcome": "inactive"}
{"smiles": "[O-]/[N+](=C/c1ccccc1)c1ccccc1", "outcome": "inactive"}
{"smiles": "COc1cc(C2C3=C(CC(C)(C)CC3=O)N(C)C3=C2C(=O)CC(C)(C)C3)cc(Br)c1O", "outcome": "inactive"}
{"smiles": "COc1ccc(Br)c(Cn2c(C)c(C(=O)NCc3ccc4c(c3)OCCO4)sc2=O)c1", "outcome": "inactive"}
{"smiles": "CCn1c(=N)c(S(=O)(=O)c2ccccc2)cc2c(=O)n3ccccc3nc21", "outcome": "inactive"}
{"smiles": "CCN1C=C(C(=O)OC)C(c2cccc(OC)c2OC)C(C(=O)OC)=C1", "outcome": "inactive"}
{"smiles": "CCOc1ccc(C(=O)c2cc3ccc(O)cc3oc2=O)cc1", "outcome": "inactive"}
{"smiles": "CC1CCN(C(=O)COc2cccc3c2CCN(Cc2ccccc2)C3=O)CC1", "outcome": "inactive"}
{"smiles": "Cc1cc2c(C)cc(=O)oc2c2c1NCCC2", "outcome": "inactive"}
{"smiles": "Cc1cc(OC(=O)c2ccccc2Cl)ccc1N1C(=O)CCC1=O", "outcome": "inactive"}
{"smiles": "C=Cc1ccc(Cn2c(C)c(C(=O)NCc3cccc(C)c3)sc2=O)cc1", "outcome": "inactive"}
{"smiles": "Cc1ccc(C(=O)OCC(=O)Nc2c(C)nn(-c3ccccc3)c2C)c(O)c1", "outcome": "inactive"}
{"smiles": "Cc1noc(C)c1-c1ccc(C(=O)NCCc2ccccc2)c2occc12", "outcome": "inactive"}
{"smiles": "Cn1c(=N)c(S(=O)(=O)c2ccccc2)cc2c(=O)n3ccccc3nc21", "outcome": "inactive"}
